PubChem BioAssay (NCATS)
Several values for one entry are separate records, joined by “and”; a condition that tells them apart may be missing. Identical values can stand only once. Records with an inconclusive call do not appear. A call without a number means that no potency is given here. Activity calls are given as the source filed them. Calls come from the whole dose curve; as a rule, active = well fitted curve in the direction sought with a large enough effect; inconclusive = small, poorly fitted or top-dose-only effect, or another doubt; inactive = no such curve, though single readings can be large; an effect the other way counts as inactive or inconclusive. Numbered stars: 1 amine (or outer) side, 2 acyl side, 3 side chain; on linkers, the order of the positions; unused ones are H or OH. Bridge positions count the residues as written; N and C are the ends. Square brackets hold non-standard residues; d marks the D form. Peptide text beside a SMILES is read from it. I, II: the chains in the order shown. Actinocin(9to1) = Cc1c2oc3c(C)ccc(C(=O)[*:1])c3nc-2c(C(=O)[*:2])c(N)c1=O; NMeV = CN[C@H](C(=O)O)C(C)C; Sar = CNCC(=O)O

system: Zika virus NS2B-NS3 protease (linked construct); assay: Primary screen NINDS Rhodamine qHTS for Zika virus inhibitors (AID 1347160); conditions: purified NS2B-NS3 protease, Rhodamine110 substrate fluorescence; series mostly up to 57.1 µM; note: nearly all actives have a fitted effect of over 55% in size
How it was run: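 Each compound, titrated, sat 15 min with 25 nM linked protease before 1.5 microM Rhodamine110 substrate went in. Fluorescence gain over the next 15 min, in pH 8.0 Tris with Tween 20, gave Hill-fitted curves.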

Structure (SMILES)	outcome
CN(C)CCCOc1nn(Cc2ccccc2)c2ccccc12	inactive
CC(=O)OCC(=O)[C@@]1(O)CC[C@H]2[C@@H]3CCC4=CC(=O)C=C[C@]4(C)[C@H]3[C@@H](O)C[C@@]21C	inactive
CC(C)n1nc(-c2cc3cc(O)ccc3[nH]2)c2c(N)ncnc21	inactive
COC(=O)C1=C(C)NC(C)=C(C(=O)O[C@@H]2CCCN(Cc3ccccc3)C2)[C@@H]1c1cccc([N+](=O)[O-])c1	inactive
OC[C@H]1O[C@H](O[C@]2(CCl)O[C@H](CCl)[C@@H](O)[C@@H]2O)[C@H](O)[C@@H](O)[C@H]1Cl	inactive
O=C(OCCOCCO)c1ccccc1Nc1cccc(C(F)(F)F)c1	inactive
CC(C)(C)CC(C)(C)c1ccc(OCCOCC[N+](C)(C)Cc2ccccc2)cc1	inactive
C#C[C@]1(OC(C)=O)CC[C@H]2[C@@H]3CCC4=C[C@@H](OC(C)=O)CC[C@@H]4[C@H]3CC[C@@]21C	inactive
CC(=O)OCC(=O)[C@@]1(O)[C@H](C)C[C@H]2[C@@H]3CCC4=CC(=O)C=C[C@]4(C)[C@@]3(F)[C@@H](O)C[C@@]21C	inactive
Cc1ccccc1C(=O)Nc1ccc(C(=O)N2CCCC(N(C)C)c3ccccc32)cc1 (centres undefined)	inactive

system: not listed separately; assay: Confirmatory screen NINDS Rhodamine qHTS for Zika virus inhibitors (AID 1347161); conditions: purified enzyme assay, Rhodamine110 substrate fluorescence, 15 min; series mostly up to 114 µM; note: nearly all actives have a fitted effect of over 60% in size; note: potency is the fitted concentration of half-maximal effect
How it was run: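 Enzyme (25 nM, linked NS2B-NS3) was preincubated 15 min with compound in 10 mM Tris-HCl pH 8.0, 0.01% Tween 20. Rhodamine110 substrate (1.5 microM) was then added and fluorescence read at start and after 15 min.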

Structure (SMILES)	Potency
Nc1nc2ncc(CNc3ccc(C(=O)N[C@@H](CCC(=O)O)C(=O)O)cc3)nc2c(=O)[nH]1	55.3 µM (active)
CC(C)C[C@H]1C(=O)N2CCC[C@H]2[C@]2(O)O[C@](NC(=O)[C@@H]3C=C4c5cccc6[nH]c(Br)c(c56)C[C@H]4N(C)C3)(C(C)C)C(=O)N12	inactive
Oc1c(Cl)cc(Cl)cc1Sc1cc(Cl)cc(Cl)c1O	7.08 µM (active)
O=C(Nc1ccc(Oc2ccc(Cl)cc2)c(Cl)c1)c1cc(I)cc(I)c1O	20 µM (active) and 3.93 µM (active)
Cc1c2oc3c(C)ccc(C(=O)N[C@@H]4C(=O)N[C@H](C(C)C)C(=O)N5CCC[C@H]5C(=O)N(C)CC(=O)N(C)[C@@H](C(C)C)C(=O)O[C@@H]4C)c3nc-2c(C(=O)N[C@@H]2C(=O)N[C@H](C(C)C)C(=O)N3CCC[C@H]3C(=O)N(C)CC(=O)N(C)[C@@H](C(C)C)C(=O)O[C@@H]2C)c(N)c1=O (I: T[dV]P[Sar][NMeV] / II: T[dV]P[Sar][NMeV]; ester I:1-I:C, II:1-II:C; linker I:N-II:N via Actinocin(9to1))	inactive

system: Zika virus NS2B-NS3 protease (linked construct); assay: 384 well plate NINDS Rhodamine confirmatory qHTS for Zika virus inhibitors (AID 1347164); conditions: rhodamine-110 peptide substrate fluorescence; series mostly up to 1 mM;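 note: fluorescence from protease cleavage of Ac-LKRR-rhodamine 110 substrate; nearly all actives have a fitted effect of over 65% in size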; note: potency is the fitted concentration of half-maximal effect
How it was run: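 Linked NS2B-NS3 protease (final 5, 30 or 60 nM) preincubated ~15 minutes with compounds, then 10 microM Ac-LKRR-Rhodamine 110 added. Fluorescence (485/538 nm) read after 25 minutes at room temperature, normalized to no-enzyme and no-inhibitor controls.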

Structure (SMILES)	Potency
CCCCC(CC)CN=C(N)NC(N)=NCCCCCCN=C(N)NC(N)=NCC(CC)CCCC (centres undefined)	39.8 µM (active)
Oc1c(Cl)cc(Cl)cc1Sc1cc(Cl)cc(Cl)c1O	200 µM (active)
O=C(Nc1ccc(Oc2ccc(Cl)cc2)c(Cl)c1)c1cc(I)cc(I)c1O	20 µM (active)
COc1c(C)c2c(c(O)c1C/C=C(\C)CCC(=O)O)C(=O)OC2	inactive

system: not listed separately; assay: Vero cells viability qHTS for Zika virus inhibitors (AID 1347167); conditions: cytotoxicity counter-screen (Zika); series mostly up to 45.9 µM; note: potency is the fitted concentration of half-maximal effect
How it was run: (§1)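 To flag cytotoxic protease inhibitors, viability is measured by ATP-dependent luminescence (CellTiter Glo) after cells attached overnight receive compound for 24 to 48 hours in DMEM with 4% FBS.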

Structure (SMILES)	Potency
Nc1nc2ncc(CNc3ccc(C(=O)N[C@@H](CCC(=O)O)C(=O)O)cc3)nc2c(=O)[nH]1	inactive
CC(C)C[C@H]1C(=O)N2CCC[C@H]2[C@]2(O)O[C@](NC(=O)[C@@H]3C=C4c5cccc6[nH]c(Br)c(c56)C[C@H]4N(C)C3)(C(C)C)C(=O)N12	inactive
CCCCC(CC)CN=C(N)NC(N)=NCCCCCCN=C(N)NC(N)=NCC(CC)CCCC (centres undefined)	29.4 µM (active)
Nc1ccn([C@@H]2O[C@H](CO)[C@@H](O)C2(F)F)c(=O)n1	inactive
COc1c(C)c2c(c(O)c1C/C=C(\C)CCC(=O)O)C(=O)OC2	inactive
Cc1c2oc3c(C)ccc(C(=O)N[C@@H]4C(=O)N[C@H](C(C)C)C(=O)N5CCC[C@H]5C(=O)N(C)CC(=O)N(C)[C@@H](C(C)C)C(=O)O[C@@H]4C)c3nc-2c(C(=O)N[C@@H]2C(=O)N[C@H](C(C)C)C(=O)N3CCC[C@H]3C(=O)N(C)CC(=O)N(C)[C@@H](C(C)C)C(=O)O[C@@H]2C)c(N)c1=O (I: T[dV]P[Sar][NMeV] / II: T[dV]P[Sar][NMeV]; ester I:1-I:C, II:1-II:C; linker I:N-II:N via Actinocin(9to1))	inactive
CC(C)(C)CC(C)(C)c1ccc(OCCOCC[N+](C)(C)Cc2ccccc2)cc1	inactive

system: not listed separately; assay: HepG2 cells viability qHTS for Zika virus inhibitors (AID 1347168); conditions: Zika counter-screen; series mostly up to 45.9 µM; note: potency is the fitted concentration of half-maximal effect
How it was run: as §1

Structure (SMILES)	Potency
Nc1nc2ncc(CNc3ccc(C(=O)N[C@@H](CCC(=O)O)C(=O)O)cc3)nc2c(=O)[nH]1	inactive
CC(C)C[C@H]1C(=O)N2CCC[C@H]2[C@]2(O)O[C@](NC(=O)[C@@H]3C=C4c5cccc6[nH]c(Br)c(c56)C[C@H]4N(C)C3)(C(C)C)C(=O)N12	inactive
CCCCC(CC)CN=C(N)NC(N)=NCCCCCCN=C(N)NC(N)=NCC(CC)CCCC (centres undefined)	13.1 µM (active)
Nc1ccn([C@@H]2O[C@H](CO)[C@@H](O)C2(F)F)c(=O)n1	inactive
O=C(Nc1ccc(Oc2ccc(Cl)cc2)c(Cl)c1)c1cc(I)cc(I)c1O	inactive
COc1c(C)c2c(c(O)c1C/C=C(\C)CCC(=O)O)C(=O)OC2	inactive
Cc1c2oc3c(C)ccc(C(=O)N[C@@H]4C(=O)N[C@H](C(C)C)C(=O)N5CCC[C@H]5C(=O)N(C)CC(=O)N(C)[C@@H](C(C)C)C(=O)O[C@@H]4C)c3nc-2c(C(=O)N[C@@H]2C(=O)N[C@H](C(C)C)C(=O)N3CCC[C@H]3C(=O)N(C)CC(=O)N(C)[C@@H](C(C)C)C(=O)O[C@@H]2C)c(N)c1=O (I: T[dV]P[Sar][NMeV] / II: T[dV]P[Sar][NMeV]; ester I:1-I:C, II:1-II:C; linker I:N-II:N via Actinocin(9to1))	inactive
CC(C)(C)CC(C)(C)c1ccc(OCCOCC[N+](C)(C)Cc2ccccc2)cc1	inactive
